About 3,300 (8.5%) of roughly 39,000 compounds were called active. For the sample, actives were picked, then their nearest neighbours and some compounds at random.
The compounds below were run on HepG2 (assay: cytotoxicity call (relative viability < 0.9)). Conditions: 10 µM.
With `O=C1N(Cc2ccccc2)Cc2ccccc2C[C@]12N=C(c1ccc(OCCCO)cc1)O[C@@H]2c1ccccc1` the cytotoxicity call was “inactive”. `C[C@@H]1CN([C@@H](C)CO)C(=O)c2cc(/C=C/c3ccccc3)cnc2O[C@H]1CN(C)C(=O)Nc1ccc(C(F)(F)F)cc1` was tested, and the cytotoxicity call was “inactive”. For `O=C(C[C@H]1CC[C@H]2[C@@H](COC[C@H](O)CN2S(=O)(=O)c2ccc(F)cc2)O1)N[C@@H]1CCN(Cc2ccccc2)C1`, the cytotoxicity call was “inactive”. In the case of `O=P(O)(O)CN1CCN(CP(=O)(O)O)CCN(CP(=O)(O)O)CCN(CP(=O)(O)O)CC1`, the cytotoxicity call is reported as “inactive”. In the case of `C[C@@H]1CN([C@H](C)CO)C(=O)c2cc(NS(C)(=O)=O)ccc2O[C@@H]1CN(C)C(=O)Nc1ccccc1`, the cytotoxicity call is reported as “inactive”. In the case of `C[C@@H]1CN([C@H](C)CO)C(=O)c2cccc(NC(=O)c3cnccn3)c2O[C@@H]1CN(C)Cc1ccc(C(=O)O)cc1`, the cytotoxicity call is reported as “inactive”. In the case of `C[C@@H]1CN([C@H](C)CO)C(=O)c2cc(NC(=O)Nc3cccc4ccccc34)ccc2O[C@@H]1CN(C)S(=O)(=O)c1ccc(F)cc1`, the cytotoxicity call is reported as “inactive”. For `COc1ccc(S(=O)(=O)N(C)C[C@H]2Oc3c(NC(=O)Nc4cccc5ccccc45)cccc3C(=O)N([C@@H](C)CO)C[C@H]2C)cc1`, the cytotoxicity call was “inactive”. For `O=C(CCCCCCC(=O)Nc1ccc([C@H]2O[C@@H](CN3CCCCCCC3)C[C@H](c3ccccc3)O2)cc1)NO`, the cytotoxicity call was “inactive”. For `CC(=O)O.Cc1c(-c2ccc(O)cc2)n(Cc2ccc(OCCN3CCCCCC3)cc2)c2ccc(O)cc12`, the cytotoxicity call was “active”. In the case of `C[C@@H]1CCCCO[C@@H](CN(C)C(=O)Nc2cccc3ccccc23)[C@@H](C)CN([C@H](C)CO)C(=O)c2cc(NS(=O)(=O)c3ccc(Cl)cc3)ccc2O1`, the cytotoxicity call is reported as “inactive”. For `CN1CCN(C(=O)[C@@H]2[C@@H](C(=O)O)[C@H]3CC[C@H]2O3)CC1`, the cytotoxicity call was “inactive”. With `Cc1ccc(S(=O)(=O)Nc2ccc3c(c2)C(=O)N([C@H](C)CO)C[C@@H](C)[C@H](CN(C)C(=O)c2ccccc2)OCCCC[C@@H](C)O3)cc1` the cytotoxicity call was “inactive”. In the case of `C1CCC(C(CC2CCCCN2)C2CCCCC2)CC1.O=C(O)C=CC(=O)O` (stereo not given), the cytotoxicity call is reported as “active”. In the case of `COc1ccc([Si](C)(C)[C@@H]2[C@@H](CCO)O[C@]3(C(=O)N(Cc4cccc(N5C(=O)COc6ccccc65)c4)c4ccccc43)[C@H]2C)cc1`, the cytotoxicity call is reported as “active”. For `CCC(=O)N[C@H]1CC[C@H](CC(=O)OC)O[C@@H]1CO`, the cytotoxicity call was “inactive”. In the case of `CCCNC(=O)N(C)C[C@@H]1Oc2cc(-c3ccc(C)cc3)ccc2S(=O)(=O)N([C@H](C)CO)C[C@@H]1C`, the cytotoxicity call is reported as “inactive”. With `CNC(=O)[C@@]12CCC3(CCN(C(=O)COC)CC3)[C@H]1CN(S(C)(=O)=O)C2` the cytotoxicity call was “inactive”. For `C[C@H](CO)N1C[C@H](C)[C@@H](CN(C)Cc2ccc(C(=O)O)cc2)Oc2ccc(NC(=O)c3ccncc3)cc2C1=O`, the cytotoxicity call was “inactive”. In the case of `Nc1ncnc2c1ncn2[C@@H]1O[C@H](CO)[C@@H](O)[C@@H]1O`, the cytotoxicity call is reported as “inactive”. In the case of `N#CN=C1NC(=O)CC(=O)N1`, the cytotoxicity call is reported as “inactive”. `COC(=O)[C@H](Cc1ccccc1)N1CC2=C[C@@H]([C@@H](O)CCn3cc(C(=O)NO)nn3)n3c(=O)n(C)c(=O)n3[C@@H]2[C@@H](C2CC2)O1` was tested, and the cytotoxicity call was “inactive”. For `C=C/C=C/C[C@@H](C)[C@@H](O)[C@H]1C(=O)N[C@@H](CC)C(=O)N(C)CC(=O)N(C)[C@@H](CC(C)C)C(=O)N[C@@H](C(C)C)C(=O)N(C)[C@@H](CC(C)C)C(=O)N[C@@H](C)C(=O)N[C@H](C)C(=O)N(C)[C@@H](CC(C)C)C(=O)N(C)[C@@H](CC(C)C)C(=O)N(C)[C@@H](C(C)C)C(=O)N1C`, the cytotoxicity call was “inactive”. `C[C@@H]1CC[C@@]2(OC1)O[C@H]1C[C@H]3[C@H]4CC=C5C[C@@H](O[C@@H]6O[C@H](CO)[C@@H](O[C@@H]7O[C@@H](C)[C@H](O)[C@@H](O)[C@H]7O[C@@H]7O[C@@H](C)[C@H](O)[C@@H](O)[C@H]7O)[C@H](O)[C@H]6O)CC[C@]5(C)[C@@H]4CC[C@]3(C)[C@H]1[C@@H]2C` was tested, and the cytotoxicity call was “active”. With `C[C@@H]1CN([C@@H](C)CO)C(=O)c2cc(C#CCN(C)C)cnc2O[C@@H]1CN(C)C(=O)CN1CCOCC1` the cytotoxicity call was “inactive”. In the case of `CC(C)Cc1ccc(CN2CC[C@@H](N)C2)cc1`, the cytotoxicity call is reported as “inactive”. For `CC(C)(C)[S@](=O)N1Cc2cc(C(=O)N[C@@H]3CCN(Cc4ccccc4)C3)nc(-c3cccc(-c4ccncc4)c3)c2[C@@H]1CCO`, the cytotoxicity call was “inactive”. With `COc1cc2c(cc1OC)C1C(=O)c3ccc4c(c3OC1CO2)C=CC(C)(C)O4` (stereo not given) the cytotoxicity call was “active”. With `C[C@@H]1CN([C@H](C)CO)C(=O)c2cc(NC(=O)Nc3ccccc3)ccc2O[C@@H]1CN(C)Cc1ccc(C(=O)Nc2ccccc2N)cc1` the cytotoxicity call was “inactive”. With `COCC#Cc1ccc2c(c1)O[C@H](CN(C)S(=O)(=O)c1cccc(F)c1)[C@@H](C)CN([C@H](C)CO)S2(=O)=O` the cytotoxicity call was “inactive”. `C[C@@H]1CCCCO[C@H](CN(C)Cc2ccccc2)[C@@H](C)CN([C@H](C)CO)C(=O)c2cc(NC(=O)NC3CCCCC3)ccc2O1` was tested, and the cytotoxicity call was “inactive”. With `O=C(C[C@@H]1CC[C@@H]2[C@H](COC[C@H](O)CN2CC2CCOCC2)O1)N1CCOCC1` the cytotoxicity call was “inactive”. In the case of `C[C@H]1CN([C@@H](C)CO)C(=O)c2c(c3ccccc3n2C)-c2ccccc2CO[C@H]1CN(C)S(=O)(=O)c1ccc(C(F)(F)F)cc1`, the cytotoxicity call is reported as “inactive”. In the case of `CCN1CCN(c2ccc(Nc3cc(N(C)C(=O)Nc4c(Cl)c(OC)cc(OC)c4Cl)ncn3)cc2)CC1`, the cytotoxicity call is reported as “active”. With `O=C(C[C@H]1CC[C@@H]2[C@H](COC[C@H](O)CN2C(=O)c2ccccc2F)O1)N1CCN(c2ccccc2)CC1` the cytotoxicity call was “inactive”. In the case of `C[C@@H]1CN([C@@H](C)CO)C(=O)c2cccc(NC(=O)Nc3ccc(C(F)(F)F)cc3)c2O[C@@H]1CN(C)Cc1ccc2c(c1)OCO2`, the cytotoxicity call is reported as “active”. `Cc1noc(C)c1S(=O)(=O)Nc1ccc2c(c1)C(=O)N([C@H](C)CO)C[C@@H](C)[C@@H](CN(C)Cc1ccc(C(=O)O)cc1)O2` was tested, and the cytotoxicity call was “inactive”. `CN(C)c1cc(NC(=O)CNC(C)(C)C)c(O)c2c1C[C@H]1C[C@H]3[C@H](N(C)C)C(=O)C(C(N)=O)=C(O)[C@@]3(O)C(=O)[C@H]1C2=O` was tested, and the cytotoxicity call was “inactive”. In the case of `CN1CCN(C(=O)C[C@H]2CC[C@@H]3[C@H](COC[C@@H](O)CN3Cc3ccc(Oc4ccccc4)cc3)O2)CC1`, the cytotoxicity call is reported as “active”. In the case of `COc1ccc2c3c([nH]c2c1)[C@@H](CO)N(C[C@]13CCN(CC1)C(=O)c1ccccc1F)C(=O)Nc1ccc(cc1)F`, the cytotoxicity call is reported as “inactive”.

From the antibiotic and cytotoxicity screens of Wong et al. (2023)
